Test results taken from PubChem BioAssay (EPA / NIEHS).
Active and inactive are the calls of the source. How the source made its calls: active means hit-call score of the fitted dose curve at least 0.9, where 1 is the maximum; inactive means score below 0.9.

Key:
[1] = read-out: Human Leukocyte Antigen - DR isotype (HLADR), HLA-DRA (gene 3122); assay: BSK_BE3C_HLADR: BioMAP Diversity Plus: BE3C Assay for Human Leukocyte Antigen - DR isotype (HLADR) Biomarker Activity (AID 2283032); settings: primary human bronchial epithelial cells; actives raise or lower the signal
Procedure, shortened: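 BioMAP BE3C format: human bronchial epithelium, 24 h compound treatment, ELISA detection of HLA-DR, with bidirectional analysis relative to DMSO.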

[2] = read-out: Interferon-gamma inducible Protein 10 (IP10), CXCL10 (gene 3627); assay: BSK_BE3C_IP10: BioMAP Diversity Plus: BE3C Assay for Interferon-gamma inducible Protein 10 (IP10) Biomarker Activity (AID 2283034); settings: primary human bronchial epithelial cells; actives raise or lower the signal
Procedure, shortened: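 BE3C cells (human bronchial epithelial, primary); 24 h exposure; ELISA for IP-10; DMSO-referenced bidirectional fit.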

[3] = read-out: Monokine induced gamma interferon (MIG), CXCL9 (gene 4283); assay: BSK_BE3C_MIG: BioMAP Diversity Plus: BE3C Assay for Monokine induced gamma interferon (MIG) Biomarker Activity (AID 2283035); settings: primary human bronchial epithelial cells; actives raise or lower the signal
Procedure, shortened: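 ELISA quantified MIG after 24 h exposure of primary bronchial epithelial cultures, analysed in both directions relative to DMSO. Cytotoxicity tracked in parallel cultures by sulforhodamine B staining.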

[4] = read-out: Transforming growth factor beta 1 (TGFb1), TGFB1 (gene 7040); assay: BSK_BE3C_TGFb1: BioMAP Diversity Plus: BE3C Assay for Transforming growth factor beta 1 (TGFb1) Biomarker Activity (AID 2283036); settings: primary human bronchial epithelial cells; actives raise or lower the signal
Procedure, shortened: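 TGF-b1 measured via ELISA, 24 h after chemical dosing of human bronchial epithelial cells (BE3C). Overt cytotoxicity assessed in parallel by SRB (0.1%, TCA-fixed, 560 nm); analysis bidirectional relative to DMSO.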

[5] = read-out: Plasminogen activator inhibitor-1 (PAI1), SERPINE1 (gene 5054); assay: BSK_BE3C_PAI1: BioMAP Diversity Plus: BE3C Assay for Plasminogen activator inhibitor-1 (PAI1) Biomarker Activity (AID 2283037); settings: primary human bronchial epithelial cells; actives raise or lower the signal
Procedure, shortened: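 In this multiplexed primary-cell system, bronchial epithelial cells receive test chemical and are sampled at 24 h. PAI-1 is read by ELISA, with DMSO serving as negative control for bidirectional fitting.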

[6] = read-out: urokinase plasminogen activator (uPA), PLAU (gene 5328); assay: BSK_BE3C_uPA: BioMAP Diversity Plus: BE3C Assay for urokinase plasminogen activator (uPA) Biomarker Activity (AID 2283038); settings: primary human bronchial epithelial cells; actives raise or lower the signal
Procedure, shortened: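 Human primary bronchial epithelial cells were exposed to chemical for 24 h, then uPA levels were measured by ELISA. Responses were fitted bidirectionally against DMSO as negative control and baseline. Parallel SRB staining of total protein gauged overt cytotoxicity.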

[7] = read-out: Urokinase-type plasminogen activator receptor (uPAR), PLAUR (gene 5329); assay: BSK_BE3C_uPAR: BioMAP Diversity Plus: BE3C Assay for Urokinase-type plasminogen activator receptor (uPAR) Biomarker Activity (AID 2283039); settings: primary human bronchial epithelial cells; actives raise or lower the signal
Procedure, shortened: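 Chemically treated human bronchial epithelial cells (lung primary) are assayed for uPAR by ELISA after 24 h, with data fitted in both directions using DMSO as negative control.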

[8] = read-out: Interleukin-6 (IL6), IL6 (gene 3569); assay: BSK_CASM3C_IL6: BioMAP Diversity Plus: CASM3C Assay for Interleukin-6 (IL6) Biomarker Activity for (AID 2283040); settings: primary human coronary artery smooth muscle cells; actives raise or lower the signal
[9] = read-out: Tissue plasminogen activator (tPA), PLAT (gene 5327); assay: BSK_BE3C_tPA: BioMAP Diversity Plus: BE3C Assay for Tissue plasminogen activator (tPA) Biomarker Activity (AID 2283041); settings: primary human bronchial epithelial cells; actives raise or lower the signal
Procedure, shortened: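 Using human lung primary bronchial epithelial cells, tPA was measured by ELISA 24 h after dosing; data fitted relative to DMSO.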

[10] = read-out: Interleukin-8 (IL8), CXCL8 (gene 3576); assay: BSK_CASM3C_IL8: BioMAP Diversity Plus: CASM3C Assay for Interleukin-8 (IL8) Biomarker Activity (AID 2283042); settings: primary human coronary artery smooth muscle cells; actives raise or lower the signal;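 further: IL-8 protein level quantified by ELISA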
[11] = read-out: Human Leukocyte Antigen - DR isotype (HLADR), HLA-DRA (gene 3122); assay: BSK_CASM3C_HLADR: BioMAP Diversity Plus: CASM3C Assay for Human Leukocyte Antigen - DR isotype (HLADR) Biomarker Activity (AID 2283043); settings: primary human coronary artery smooth muscle cells; actives raise or lower the signal;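 further: cell-surface HLA-DR protein level quantified by ELISA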
[12] = read-out: Macrophage colony-stimulating factor (MCSF), CSF1 (gene 1435); assay: BSK_CASM3C_MCSF: BioMAP Diversity Plus: CASM3C Assay for Macrophage colony-stimulating factor (MCSF) Biomarker Activity (AID 2283044); settings: primary human coronary artery smooth muscle cells; actives raise or lower the signal;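 further: M-CSF protein amount quantified by ELISA after 24 h exposure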
[13] = read-out: Low-density lipoprotein receptor (LDLR), LDLR (gene 3949); assay: BSK_CASM3C_LDLR: BioMAP Diversity Plus: CASM3C Assay for Low-density lipoprotein receptor (LDLR) Biomarker Activity (AID 2283045); settings: primary human coronary artery smooth muscle cells; actives raise or lower the signal;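 further: LDLR protein level on the cell surface quantified by ELISA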
[14] = read-out: Monocyte Chemoattractant Protein-1 (MCP1), CCL2 (gene 6347); assay: BSK_CASM3C_MCP1: BioMAP Diversity Plus: CASM3C Assay for Monocyte Chemoattractant Protein-1 (MCP1) Biomarker Activity (AID 2283046); settings: primary human coronary artery smooth muscle cells; actives raise or lower the signal;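 further: MCP-1 level quantified by ELISA 24 h after dosing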
[15] = BSK_CASM3C_Proliferation: Cell Proliferation Assessment in the BioMAP Diversity Plus: CASM3C Assay (AID 2283047); settings: primary human coronary artery smooth muscle cells;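 further: sulforhodamine B total protein stain as relative cell number at 560 nm; sub-confluent cells exposed 48 h before staining; fitted both ways against DMSO so gain or loss of cell number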
[16] = read-out: Monokine induced gamma interferon (MIG), CXCL9 (gene 4283); assay: BSK_CASM3C_MIG: BioMAP Diversity Plus: CASM3C Assay for Monokine induced gamma interferon (MIG) Biomarker Activity (AID 2283048); settings: primary human coronary artery smooth muscle cells; actives raise or lower the signal
[17] = read-out: serum amyloid A (SAA), SAA1 (gene 6288); assay: BSK_CASM3C_SAA: BioMAP Diversity Plus: CASM3C Assay for serum amyloid A (SAA) Biomarker Activity (AID 2283049); settings: primary human coronary artery smooth muscle cells; actives raise or lower the signal;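 further: SAA protein level quantified by ELISA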
[18] = BSK_CASM3C_SRB: Viability Assessment in the BioMAP Diversity Plus: CASM3C Assay (AID 2283050); settings: primary human coronary artery smooth muscle cells;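 further: total protein by SRB staining as cytotoxicity measure in parallel cultures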
[19] = read-out: Thrombomodulin, THBD (gene 7056); assay: BSK_CASM3C_Thrombomodulin: BioMAP Diversity Plus: CASM3C Assay for Thrombomodulin Biomarker Activity (AID 2283051); settings: primary human coronary artery smooth muscle cells; actives raise or lower the signal;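 further: thrombomodulin protein level measured by ELISA 24 h after dosing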
[20] = read-out: Vascular cell adhesion molecule 1 (VCAM1), VCAM1 (gene 7412); assay: BSK_4H_VCAM1: BioMAP Diversity Plus: 4H Assay for Vascular cell adhesion molecule 1 (VCAM1) Biomarker Activity (AID 2283033); settings: primary human endothelial cells (HUVEC); actives raise or lower the signal
Procedure, shortened: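 In this human endothelial (HUVEC) system, biomarker ELISA was run 24 h after compound addition, and total protein in parallel wells was assessed by SRB at 560 nm; DMSO served as negative control.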

Measured: AC50

COP(=S)(OC)Oc1nc(Cl)c(Cl)cc1Cl
active: [15] 32.1 µM | [19] 16.1 µM
inactive: [1] | [2] | [3] | [4] | [5] | [6] | [7] | [8] | [9] | [10] | [11] | [12] | [13] | [14] | [16] | [17] | [18]

C#CCOS(=O)OC1CCCCC1Oc1ccc(C(C)(C)C)cc1 (configuration not stated)
active: [1] 13.8 µM | [20] 26.8 µM | [2] 16.3 µM | [3] 25.5 µM | [6] 27 µM | [7] 20 µM | [9] 13.2 µM | [11] 9.71 µM | [12] 27 µM | [14] 29.8 µM | [15] 16.5 µM | [17] 5.32 µM | [18] 20 µM | [19] 5.22 µM
inactive: [4] | [8] | [10] | [13] | [16]

N#CC(CCc1ccc(Cl)cc1)(Cn1cncn1)c1ccccc1 (configuration not stated)
active: [1] 31.2 µM | [2] 33.7 µM
inactive: [20] | [3] | [4] | [6] | [7] | [8] | [9] | [10] | [11] | [12] | [13] | [14] | [15] | [16] | [17] | [18] | [19]

N#Cc1nn(-c2c(Cl)cc(C(F)(F)F)cc2Cl)c(N)c1S(=O)C(F)(F)F (configuration not stated)
inactive: [4] | [6] | [7] | [8] | [9] | [10] | [11] | [13] | [14] | [16] | [17]
active: [1] 14.2 µM | [20] 20 µM | [2] 23.2 µM | [3] 28.3 µM | [12] 25.1 µM | [15] 20 µM | [18] 24.9 µM | [19] 21.9 µM

COc1nc(NC(C)C)nc(NC(C)C)n1
active: [7] 2.36 µM
inactive: [1] | [20] | [2] | [3] | [4] | [6] | [8] | [9] | [10] | [11] | [12] | [13] | [14] | [15] | [16] | [17] | [18] | [19]

COC(=O)N(OC)c1ccccc1COc1ccn(-c2ccc(Cl)cc2)n1
active: [1] 3.97 µM | [2] 8.98 µM | [10] 15.8 µM | [15] 6.45 µM | [19] 31.2 µM
inactive: [20] | [3] | [4] | [6] | [7] | [8] | [9] | [11] | [12] | [13] | [14] | [16] | [17] | [18]

Oc1ccccc1-c1ccccc1
inactive: [1] | [20] | [2] | [3] | [4] | [6] | [7] | [8] | [9] | [10] | [11] | [12] | [13] | [14] | [15] | [16] | [17] | [18] | [19]

CC(C)(C)c1ccc(CSc2cnn(C(C)(C)C)c(=O)c2Cl)cc1
active: [1] 7.02 µM | [2] 23.5 µM | [4] 0.832 µM | [13] 20 µM | [15] 6.17 µM | [19] 31.8 µM
inactive: [20] | [3] | [6] | [7] | [8] | [9] | [10] | [11] | [12] | [14] | [16] | [17] | [18]
